This is a sample that favours compounds with a hit; in the whole collection about 3% have one here.
KCNH2 WT inh – qHTS for Inhibitors of KCHN2 3.1: Wildtype qHTS; Voltage-gated inwardly rectifying potassium channel KCNH2 (Homo sapiens), Q12809; U2OS, BacMam KCNH2, thallium flux FluxOr; stronger effect = lower value; activity change, % at 1.84 µM; 0.37% of 340,000 active;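 active = maximum activity change below -70%; inconclusive = maximum activity change between -70% and -50%; inactive = maximum activity change above -50%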; note: % is set by controls: 0 for no effect and ±100 for the full control effect
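U2OS cells were transduced with wild-type KCNH2 virus (2.03 x 10^8 / mL) for 4 h at room temperature, then cultured overnight at 37 C. Thallium flux was read with FluxOr dye. Rate constants were normalized to DMSO controls.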
BCR signal inh – qHTS Assay to Find Inhibitors of Chronic Active B-Cell Receptor Signaling; AID 493014, 2011; Potency, µM (series often up to 46.1 µM), for the others: top-dose activity change, negative = inhibition, actives largely listed as inhibitors; 0.05% of 340,000 active; ABC-DLBCL IkBa-CBG/CBR reporter, luminescence ratio, 4 h; active = well fitted inhibition curve with a large enough effect in the signal ratio, with a control signal flat, not every such curve was filed as active; inconclusive = small, poorly fitted or top-dose-only effect, or effect the other way, or a change in a side signal; the % refers to the signal ratio;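 note: potency is the fitted concentration of half-maximal effect; plate controls were basal doxycycline-induced cells for no effect and cells given 10 µM MG132 for full effect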
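Doxycycline induced both beetle luciferases in TMD8 lymphoma cells; IKK-driven degradation limits the IkappaBalpha-fused green signal, while red luminescence normalises for cell number and nonspecific effects. Compounds tested up to 46 uM, 4 hrs.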
KCNH2 3.1 inh – qHTS for Inhibitors of KCHN2 3.1: Mutant qHTS | activity change, % (tested at about 1.8 µM) | 0.95% of 340,000 active | AID 720553, 2013 | U2OS KCNH2 3.1, thallium flux FluxOr; stronger effect = lower value;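 active = maximum activity change below -70%; inconclusive = maximum activity change from -70% to -50%; inactive = maximum activity change above -50%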;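 note: thallium influx rate constant from kinetic fluorescence after stimulation buffer; % is set by controls: 0 for no effect and ±100 for the full control effect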
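Measured as rate of thallium-driven FluxOr signal in transduced U2OS cells carrying the 3.1 channel, read kinetically for 2 min upon stimulation; values are rate constants scaled to DMSO control wells.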
ClpP mod – qHTS Assay for Activators of ClpP | ATP-dependent Clp protease proteolytic subunit (Bacillus subtilis (strain 168)), P80244 | purified B. subtilis ClpP, FRET peptide cleavage, 20 min | Potency, µM (top dose mostly 57.5 µM), inactives show top-dose activity change, negative = active | 1.9% of 340,000 active; active = well fitted falling curve with a large enough effect; inconclusive = small, poorly fitted or top-dose-only effect; inactive = no such curve, though single readings can be large or run the other way; note: potency is the fitted concentration of half-maximal effect; the source files actives as falling curves though it sought activators and does not explain the sign; nearly all actives have a fitted effect of over 65% in size
Target sequence (P80244 whole entry, looked up): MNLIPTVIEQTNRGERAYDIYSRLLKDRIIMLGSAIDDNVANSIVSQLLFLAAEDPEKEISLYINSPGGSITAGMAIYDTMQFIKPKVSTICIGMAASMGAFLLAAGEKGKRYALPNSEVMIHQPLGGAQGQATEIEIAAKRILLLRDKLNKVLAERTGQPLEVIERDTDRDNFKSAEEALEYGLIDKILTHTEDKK
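Buffer: 100 mM Tris/HCl pH8, 100 mM KCl, 0.05% low protease BSA, 2.5% glycerol, 0.01% Tween-20. ClpP 10 microg/mL final; 20 min RT; delta FRET normalized to ADEP and DMSO controls.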
LDHA inh – qHTS assay for inhibitors of human lactate dehydrogenase; L-lactate dehydrogenase A chain (Homo sapiens), P00338; purified LDHA, NADH/diaphorase-resazurin fluorescence; stronger effect = lower value; activity change, % (values are at about 110 or 230 µM); 0.15% of 480,000 active; in the data active = activity change below about -30%; inconclusive = mostly about -25% to -30%;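 note: plate controls were DMSO wells for no effect and wells without enzyme for full effect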
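Remaining NADH was detected by diaphorase (0.133 mg/mL) converting 37 µM resazurin to fluorescent resorufin, read at 0 and 20 minutes. The preceding 5-minute room-temperature reaction used 2 nM LDHA, 0.2 mM sodium pyruvate and 0.06 mM NADH at pH 7.4.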
12-LOX inh – Primary qHTS assay for inhibitors of human arachidonate 12S-lipoxygenase (ALOX12): Round 2; Polyunsaturated fatty acid lipoxygenase ALOX12 (Homo sapiens), P18054; purified 12hLO, xylenol orange hydroperoxide absorbance; Potency, µM (series often up to 108 µM), without a hit: at the highest dose activity change, negative = inhibition, hits mostly inhibitors; 1.1% of 580,000 active; AID 1671190, 2021; active = well fitted inhibition curve with a large enough effect; inconclusive = small, poorly fitted or top-dose-only effect, or another doubt; inactive = no such curve, though single readings can be large or run the other way; note: potency is the fitted concentration of half-maximal effect; % is set by controls: 0 for no effect and ±100 for the full control effect
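Purified human 12hLO at 150 nM in 25 mM Hepes, 0.01% Triton X-100, pH 7.0, preincubated 15 min at room temperature with compound. Reaction started with 40 uM arachidonic acid, 30 min at room temperature. Hydroperoxide measured by Fe-xylenol orange, 573/405 nm absorbance ratio.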
Numbers without * were called inactive; ? = inconclusive; nt = no result shown; ! = a repeat was not active; [ ] = remark or other dose.

SMILES	KCNH2 WT inh	BCR signal inh	KCNH2 3.1 inh	ClpP mod	LDHA inh	12-LOX inh
O=C(Cc1ccc(S(=O)(=O)N2CCOCC2)s1)Nc1ccccc1N1CCOCC1	2	?	8	14µM*	-9	6%
COc1ccc(N(CC(O)Cn2c(C)nc3ccccc32)S(=O)(=O)c2ccc(C)cc2)cc1 (centres undefined)	?	-1%	-102*	1%	-1	17%
CC(=O)NC(C)CCc1ccccc1 (centres undefined)	-13	2%	-3	nt	-8	0%
COC(=O)C(C)Oc1ccc2c(=O)c(-c3ccc4c(c3)OCCO4)coc2c1 (centres undefined)	nt	nt	nt	nt	-34*	8%
COc1ccc(CCNC(=O)c2ccc(Cl)cc2)cc1OC	2	0%	-8	-3%	0	0%
C#CCOc1c(Br)cc(/C=C2/C(=O)ON=C2C)cc1OC	-5	-2%	-10	nt	-11	5µM*
O=C(Nc1ccc2nc[nH]c(=O)c2c1)c1ccc(Cl)cc1Cl	nt	nt	nt	nt	-2	?
N#Cc1cccc(Oc2ccc(S(=O)(=O)N3CCCC3)cn2)c1	-89*	-8%	?	-1%	-9	16%
COCCN(Cc1ccc(C(C)C)cc1)Cc1cc(=O)n2c3c(sc2n1)CCCC3	nt	nt	nt	nt	6	-9%
Cc1cc(Br)cc2c1NC(=O)C2(c1c(C)n(C)n(-c2ccccc2)c1=O)c1c(C)n(C)n(-c2ccccc2)c1=O	9	4%	11	1%	-1	3%
COc1ccc(CN2C(=O)CO[C@H]3CN(CC4CC4)C[C@H]32)cc1	nt	nt	nt	nt	nt	7%[176 µM]
Cc1ccc(OCCn2nc(C(=O)O)c3ccccc3c2=O)cc1	nt	nt	nt	nt	11	?
O=C(/C=C/c1cccc([N+](=O)[O-])c1)N1CCN(C(=O)c2ccco2)CC1	4	?	1	-1%	-3	-4%
C(=Nc1ccc(Nc2ccccc2)cc1)c1ccc2ccccc2c1	-7	7%	-32	14µM*	0	nt
Cc1cc(=O)oc2cc(NC(=O)C(C)Oc3cccc(Cl)c3)ccc12 (centres undefined)	2	?	-10	10µM*	-5	-18%
COc1ccc(CNCC(=O)Nc2cccc(S(N)(=O)=O)c2)cc1	-3	-3%	6	35µM*	-20	?
Cc1ccc2nc(-c3ccccc3)c(C)c(C(=O)O)c2c1	nt	nt	nt	nt	19	0%
CC(C)(C)C(=O)Nc1ccc2oc(-c3cccnc3)nc2c1	nt	nt	nt	nt	-11	?
O=c1[nH]c(/C=C/c2ccccc2OC(F)F)nc2c1cnn2-c1ccccc1	-11	9%	-1	11µM*	1	-7%
NC(=S)c1ccc(C(F)(F)F)cc1	nt	nt	nt	nt	-1	?
COC(=O)c1c(-c2cccs2)csc1NC(=O)COc1ccc(C(C)C)cc1	nt	nt	nt	28µM*	-2	-25%
Cc1ccc(C2C(C#N)=C(N)OC3=C2C(=O)CC(c2ccccc2Cl)C3)cc1 (centres undefined)	nt	nt	nt	nt	1	?
COc1ccccc1NC(=S)N1CCC(c2nc3cc(C)c(C)cc3[nH]2)CC1	31	-1%	11	0%	-1	8%
COc1ccc(Cl)cc1NC(=O)c1nc2ccccc2nc1N1CCCC1	nt	nt	nt	nt	8	?
Cn1c(N2CCCCCC2)nc2c1c(=O)n(Cc1ccccc1)c(=O)n2C	nt	nt	nt	nt	6	-7%
SMILES	KCNH2 WT inh	BCR signal inh	KCNH2 3.1 inh	ClpP mod	LDHA inh	12-LOX inh
CCCC(=O)N(CC)Cc1cc(=O)[nH]c2ccccc12	nt	nt	nt	nt	-1	5%
Cc1cc(C)c(S(=O)(=O)N2CCCCC2)cc1N(C)S(=O)(=O)c1ccc(Cl)cc1	2	8%	3	1%	1	0%
C=CCOc1cccc(C2C(C(=O)c3ccco3)=C(O)C(=O)N2Cc2ccco2)c1 (centres undefined)	11	-1%	11	nt	4	45µM*
CCCC(=O)C1=C(c2ccc(C)cc2)N(C(=O)CCC)n2cnnc2S1	nt	20µM*	nt	-3%	-5	-20%
CCOc1ccccc1C(=O)NCCN1CCC(n2c(=O)[nH]c3ccccc32)CC1	nt	nt	nt	2.8µM*	5	-23%
COc1ccc(C(=O)N2CCC3(CC2)CC(=O)c2ccccc2O3)cc1	nt	nt	nt	nt	nt	0%
C/C(=N\Nc1ccc(F)cc1F)c1ccc(Br)s1	-5	?	-4	nt	8	32µM*
O=C(CC1C(=O)NCCN1C(=O)c1ccc(Cl)cc1)Nc1ccc(F)cc1 (centres undefined)	15	-1%	6	32µM*	-2	?
CCC[N+](CC#Cc1ccccc1)(CCC)CC(=O)OCC	23	8%	-71*	-1%	-3	4%
Nc1nccnc1C(=O)NCC(=O)OCc1ccccc1	nt	nt	nt	nt	2	-5%
CN(C)CCNC(=O)C1CCN(c2nc(Cl)nc3nc[nH]c23)CC1	nt	nt	nt	nt	6	10%
COc1ccc(/C=C2\SC(=S)N(CC(=O)OCC(=O)Nc3cc(Cl)cc(Cl)c3)C2=O)cc1	-11	-1%	2	-2%	-6	40µM*
Fc1ccc(-c2cc(C(F)(F)F)nc(NCc3ccccc3)n2)cc1	nt	nt	nt	22µM*	1	-18%
CCN(CC)c1ccc(NC(=O)c2ccc3nc[nH]c3c2)cc1	nt	nt	nt	nt	12	?
CCCc1nc2ccccc2c(C(=O)OCC(=O)NC(=O)NC(C)C)c1CC	nt	nt	nt	nt	3	-46%
COc1cc(/C=N/NC(=O)CCN2CCN(C)CC2)cc2c1OCO2	4	1%	-9	16µM*	-22	-25%
c1cc(CNc2ccc(N3CCOCC3)cc2)ccn1	-12	-16%	-12	32µM*	22	0%
CC1=C(C(N)=O)C(c2cccnc2)n2nc(-c3cccc(C)c3)nc2N1 (centres undefined)	0	1%	1	32µM*	-2	-11%
CCCCC(CC)C(=O)Nc1cc(C(=O)NCCC)ccc1N1CCC2(CC1)CC(c1ccccc1)=NO2 (centres undefined)	-109*	-1%	-94*	-9%	1	-10%
O=C(COc1ccccc1)Nc1cccc(-c2nc3ccccc3[nH]2)c1	0	?	-8	32µM*	-4	-9%
O=S(=O)(Nc1ccc(Nc2ccccc2)cc1)c1ccc(F)cc1	6	nt	7	nt	4	28%
CCn1c(-c2cc(-c3cccc(OC)c3)nc3ccccc23)n[nH]c1=S	2	?	-78*	6%	-5	?

Assay outcomes: PubChem BioAssay, National Center for Advancing Translational Sciences (NCATS)
